According to ChEMBL document CHEMBL3433997, “St. Jude Leishmania screening dataset” (2016):

How the values were obtained:
Format in all cases: functional
[1] = biological target: Solute carrier family 2, facilitated glucose transporter member 1 (Homo sapiens) (UniProt P11166); experiment: ST_JUDE_LEISH: Cytotoxicity at 2uM final concentration against transgenic Leishmania Mexicana promastigotes LmGLUT1 that are glucose transport deficient and complemented with the human glucose transporter GLUT1. Activity is measured by DNA content using SYBR green in vitro
Solute carrier family 2, facilitated glucose transporter member 1 (Homo sapiens), sequence (P11166 whole entry): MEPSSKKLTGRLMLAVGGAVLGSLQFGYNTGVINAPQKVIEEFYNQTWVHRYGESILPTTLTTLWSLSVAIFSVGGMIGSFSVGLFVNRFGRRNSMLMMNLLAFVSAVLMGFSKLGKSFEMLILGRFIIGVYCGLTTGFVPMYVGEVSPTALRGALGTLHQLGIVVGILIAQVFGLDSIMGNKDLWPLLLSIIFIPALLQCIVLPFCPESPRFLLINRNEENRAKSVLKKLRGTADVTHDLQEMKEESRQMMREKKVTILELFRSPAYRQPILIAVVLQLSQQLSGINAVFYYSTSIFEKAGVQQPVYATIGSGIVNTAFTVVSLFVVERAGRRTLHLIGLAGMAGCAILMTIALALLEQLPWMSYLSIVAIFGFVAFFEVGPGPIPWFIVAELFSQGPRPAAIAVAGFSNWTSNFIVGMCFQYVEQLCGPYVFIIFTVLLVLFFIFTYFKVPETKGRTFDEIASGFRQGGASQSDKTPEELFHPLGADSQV

[2] = biological target: Hexose transporter 1 (Plasmodium falciparum) (UniProt O97467); experiment: ST_JUDE_LEISH: Cytotoxicity at 2uM final concentration against transgenic Leishmania Mexicana promastigotes LmPfHT that are glucose transport deficient and complemented with the Plasmodium falciparum hexose transporter. Activity is measured by DNA content using SYBR green in vitro
[3] = biological target: Glucose transporter (Leishmania mexicana) (UniProt O61059); experiment: ST_JUDE_LEISH: Cytotoxicity at 2uM final concentration against transgenic Leishmania Mexicana promastigotes LmGT2 that are glucose transport deficient and complemented with the L. Mexicana glucose transporter 2. Activity is measured by DNA content using SYBR green in vitro

SMILES | inhibition [1] [%] | inhibition [2] [%] | inhibition [3] [%]
COc1cc(C=CC(=O)N2CCC(CCN3CCC(c4c[nH]c5ccccc45)CC3)CC2)cc(OC)c1 | 4.99 | 6.56 | 3.47
N=c1n(Cc2ccccc2)c2ccccc2n1CC(O)c1ccc(Cl)cc1 (centres undefined) | 1.36 | 2.09 | 1.14
O=c1cc(N2CCNCC2)c(Cl)nn1Cc1ccc(NS(=O)(=O)c2ccc(Oc3ccccc3)cc2)cc1 | 1.25 | 3.7 | 1.23
CCN1CCC(NCc2ccc(-c3ccc(Cl)s3)cc2)CC1 | -1.87 | -1.38 | -1.7
CC(=O)Nc1ncc(C(=O)Nc2ccc(-c3cccc(-c4nc5cc(F)ccc5[nH]4)c3)cc2)s1 | 6.62 | 7 | 6.95
CCOC(=O)NCC(=O)Nc1cccc(-c2cccc(-c3nc4cc(C(F)(F)F)ccc4[nH]3)c2)c1 | 1.41 | 0.35 | 5.34
COc1ccccc1C1CCN(C2CCC(NC(=O)/C=C/c3ccc(C(F)(F)F)cc3)CC2)CC1 (centres undefined) | 1.41 | 2.17 | 2.85
O=C(CNC1CCCCC1)Nc1cccc(C(=O)Nc2cccc(C(F)(F)F)c2)c1 | -1.07 | -0.66 | -1.14
Oc1ccc(Nc2nc(NCc3ccccc3)c3ccccc3n2)cc1 | 30.1 | 27.1 | 10.6
O=c1ccc2ccc(O)c(O)c2o1 | 7.05 | 5 | 4.39
CC(C)c1ncc(-c2ccncc2)c(C2CCC(CNC(=O)c3cccnc3)CC2)n1 (centres undefined) | 3.2 | 1.25 | 1.81
CCN(CCCN1CCCCC1)c1cc(C)nc(Nc2ccc(C)cc2C(F)(F)F)n1 | -1.87 | 0.39 | -1.54
N#Cc1ccc(-c2nc3c(N4CCCC4)cccc3n2CCNCc2ccccc2)cc1 | 12.3 | 11 | 11.8
